Values without a mark were called inactive. Results filed as inconclusive are left out. The source made the active and inactive calls. Unless noted, the call rests on the fitted dose curve; in most records, active means well fitted curve in the direction sought with a large enough effect in the repeat runs; inconclusive means weak or mixed curves; inactive means no such curve, though single readings can be large; an effect the other way counts as inactive or inconclusive.

Assay [1] is described as follows: qHTS assay to identify small molecule agonists of the estrogen receptor alpha (ER-alpha) signaling pathway in the presence of an antagonist - cell viability counter screen (AID 1259386).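 Further: series mostly up to about 92 µM; cells exposed to compounds for 22 h at 37 °C before the viability read; nearly all actives have a fitted effect of over 30% in size.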 An outline of the steps: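 Steps: 5-day stripped-FBS culture; seed and incubate 24hr; add ICI-182,780 (10.0nM final); pin 15-point compound titration; incubate 22hr at 37C; add CellTiter-Fluor at 21hr; read fluorescence.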
On the technique in general: In qHTS, concentration-response curves come from the screen itself.

In assay [2] the target is Progesterone receptor (Homo sapiens) (UniProt P06401). The experiment in a line: qHTS assay to identify small molecule agonists of the progesterone receptor (PR) signaling pathway (AID 1346784; calls by dose curve; further: nearly all actives have a fitted effect of over 30% in size). The procedure, abridged: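 Seed PR-UAS-bla HEK 293T cells (2% charcoal-stripped FBS), incubate 6 hr at 37C; add compounds in DMSO, 16 hr at 37C; add LiveBLAzer B/G substrate, 2 hr RT; read fluorescence intensity.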
Sequence of Progesterone receptor (Homo sapiens) (P06401 whole entry, looked up): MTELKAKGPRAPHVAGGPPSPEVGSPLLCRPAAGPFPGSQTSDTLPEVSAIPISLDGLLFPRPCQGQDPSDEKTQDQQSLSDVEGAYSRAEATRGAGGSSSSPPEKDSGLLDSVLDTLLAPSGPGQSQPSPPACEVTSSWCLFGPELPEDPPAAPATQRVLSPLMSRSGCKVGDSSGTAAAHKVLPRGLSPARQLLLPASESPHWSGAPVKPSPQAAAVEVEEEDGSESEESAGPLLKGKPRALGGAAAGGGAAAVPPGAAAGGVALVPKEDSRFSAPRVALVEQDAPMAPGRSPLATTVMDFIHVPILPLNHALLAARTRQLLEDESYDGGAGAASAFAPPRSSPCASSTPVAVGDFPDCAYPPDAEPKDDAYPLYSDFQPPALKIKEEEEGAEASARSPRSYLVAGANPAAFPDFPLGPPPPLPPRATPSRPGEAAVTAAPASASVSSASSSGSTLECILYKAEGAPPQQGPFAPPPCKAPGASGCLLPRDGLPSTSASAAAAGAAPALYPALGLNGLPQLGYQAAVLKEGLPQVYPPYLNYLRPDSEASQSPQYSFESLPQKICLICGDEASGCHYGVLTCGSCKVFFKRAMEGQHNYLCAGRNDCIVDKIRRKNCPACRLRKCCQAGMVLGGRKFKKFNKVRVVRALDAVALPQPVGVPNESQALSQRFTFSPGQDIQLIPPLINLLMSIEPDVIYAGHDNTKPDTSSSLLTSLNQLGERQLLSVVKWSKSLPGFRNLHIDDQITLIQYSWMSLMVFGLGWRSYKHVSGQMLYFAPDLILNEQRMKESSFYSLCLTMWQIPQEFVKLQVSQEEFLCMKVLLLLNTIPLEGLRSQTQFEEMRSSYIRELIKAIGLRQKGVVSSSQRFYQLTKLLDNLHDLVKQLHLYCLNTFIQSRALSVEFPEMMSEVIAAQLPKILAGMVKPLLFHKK

For assay [3] the target is unchanged. As to the kind of experiment: qHTS assay to identify small molecule antagonists of the progesterone receptor (PR) signaling pathway (AID 1346795; active means well fitted inhibition curve with a large enough effect in the signal ratio in the repeat runs, not every such curve was filed as active; the % refers to the signal ratio). An outline of the steps: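 Screening used a GripTite HEK293T line with PR-responsive UAS-beta-lactamase. Cells were challenged with compound in the presence of 1 nM R5020 final for 16 hr at 37C; B/G FRET substrate, 2 hr room temperature, fluorescence.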

The nature of assay [4]: qHTS assay to identify small molecule antagonists of the progesterone receptor (PR) signaling pathway - cell viability counter screen (AID 1346798). Further: series mostly up to about 92 µM; nearly all actives have a fitted effect of over 50% in size. The procedure, abridged:
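Measures cytotoxicity in parallel with the PR antagonist reporter read: HEK293T PR-UAS-bla cells get compound and R5020 for 16 hr, and remaining viable cells are quantified by CellTiter-Glo luminescence.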

Assay [5] in a line: qHTS assay to identify small molecule agonists of the progesterone receptor (PR) signaling pathway - cell viability counter screen (AID 1346799; calls by dose curve; further: nearly all actives have a fitted effect of over 45% in size). An outline of the steps: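 Using the same plates as the PR reporter screen, HEK293T PR-UAS-bla cells received compounds for 16 hr at 37C and were then lysed with CellTiter-Glo; luminescence was read 30 min later at room temperature.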

Assay [6] is described as follows: qHTS assay to identify small molecule antagonists of the TGF-beta/Smad signaling pathway - cell viability counter screen (AID 1346824). Further: nearly all actives have a fitted effect of over 50% in size. The procedure, abridged: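 Cytotoxicity counter-screen run in the same wells as the beta-lactamase Smad reporter read: CellTiter-Glo luminescence after 30 min at room temperature. HEK 293T SBE-bla cells had 5 hr compound exposure at 37 C with TGF-beta1 (0.25 ng/mL stock).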

Assay [7] is described as follows: qHTS assay to identify small molecule agonists of the TGF-beta/Smad signaling pathway - cell viability counter screen (AID 1346829). Further: top concentration of the series differs between compounds; nearly all actives have a fitted effect of over 45% in size. The procedure, abridged:
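Here the cytotoxicity of library compounds is measured in SBE-bla HEK 293T cells treated for 5 hr, using CellTiter-Glo added to wells already read for the beta-lactamase reporter.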

Assay [8] in a line: qHTS assay to identify small molecule agonists of the TGF-beta/Smad signaling pathway (AID 1346859; active means well fitted activation curve with a large enough effect in the signal ratio in the repeat runs, not every such curve was filed as active; the % refers to the signal ratio; further: series mostly up to about 77 µM). The procedure, abridged: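 Beta-lactamase reporter activity downstream of Smad binding elements was measured in stably transfected HEK 293T cells; compounds were incubated for 5 hr, substrate for 2 hr at room temperature.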
In assay [9] the target is Thyrotropin-releasing hormone receptor (Homo sapiens) (UniProt P34981). As to the kind of experiment: qHTS assay to identify small molecule antagonists of the thyrotropin-releasing hormone receptor (TRHR) signaling pathway (AID 1346877; active means well fitted inhibition curve with a large enough effect in the repeat runs, not every such curve was filed as active; further: series mostly up to about 51 µM). The procedure, abridged: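 Human TRHR in HEK293 cells; inhibition of the intracellular calcium rise triggered by 1 nM TRH was followed by fluorescence over 3 min. Compounds were run at 15 concentrations, three replicates each.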
Sequence of Thyrotropin-releasing hormone receptor (Homo sapiens) (P34981 whole entry, looked up): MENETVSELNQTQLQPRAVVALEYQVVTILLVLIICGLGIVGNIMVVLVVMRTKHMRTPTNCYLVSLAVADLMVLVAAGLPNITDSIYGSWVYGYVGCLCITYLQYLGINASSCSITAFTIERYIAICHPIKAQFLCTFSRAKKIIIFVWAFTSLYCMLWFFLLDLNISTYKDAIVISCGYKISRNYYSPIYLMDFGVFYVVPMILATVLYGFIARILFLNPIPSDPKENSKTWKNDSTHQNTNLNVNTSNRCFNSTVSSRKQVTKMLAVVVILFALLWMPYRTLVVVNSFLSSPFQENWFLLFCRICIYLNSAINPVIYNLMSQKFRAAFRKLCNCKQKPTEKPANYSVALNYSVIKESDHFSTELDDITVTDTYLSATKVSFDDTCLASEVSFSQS

Assay [10] has the same target. As to the kind of experiment: qHTS assay to identify small molecule agonists of the thyrotropin-releasing hormone receptor (TRHR) signaling pathway (AID 1346891; calls by dose curve; further: potency means the concentration at half of the fitted maximal effect;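 on activation: HEK293 cells expressing TRHR with calcium dye readout; series mostly up to about 58 µM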). The procedure, abridged: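 Overnight-plated (18 h, 37 °C, 5% CO2) TRHR-Hek293 cells; 2 h calcium dye at 37 °C; compound in DMSO; 3-min kinetic fluorescence read.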
Assay [11] can be described thus: Human pregnane X receptor (PXR) small molecule agonists, qHTS cell viability counter screen (AID 1346977). Further: nearly all actives have a fitted effect of over 50% in size. The procedure, abridged:
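After a 5hr pre-incubation, PXR-Luc HepG2 cells received compounds plus positive control in DMSO and were kept 24hr at 37C. Cell viability was quantified by fluorescence from CellTiter-Fluor added for the final hour.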

The nature of assay [12]: Caspase-3/7 induction in HepG2 cells by small molecules, qHTS assay (AID 1346978). Further: nearly all actives have a fitted effect of over 15% in size. The procedure, abridged:
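Caspase-3/7 induction was measured by Caspase-Glo 3/7 luminescence (30 min, room temperature) after a 17 hr compound exposure of wild-type HepG2 cells seeded at 2,000 per well and pre-incubated 5 hr.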

Assay [13] can be described thus: Caspase-3/7 induction in CHO-K1 cells by small molecules, qHTS cell viability counter screen (AID 1346979). Further: nearly all actives have a fitted effect of over 35% in size. An outline of the steps:
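Multiplexed with Caspase-Glo 3/7 in CHO-K1 cells, this counter screen added CellTiter-Fluor after 16hr of compound exposure and recorded fluorescence 1hr later.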

Assay [14] can be described thus: Caspase-3/7 induction in CHO-K1 cells by small molecules, qHTS assay (AID 1346980). Further: nearly all actives have a fitted effect of over 15% in size. The procedure, abridged:
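Luminescent Caspase-Glo 3/7 read (30min, room temperature) quantified apoptosis induction. Cells were wild-type CHO-K1, treated with compound for 17hr at 37 C and 5% CO2.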

Assay [15] can be described thus: Caspase-3/7 induction in HepG2 cells by small molecules, qHTS cell viability counter screen (AID 1346981). Further: series mostly up to about 92 µM; nearly all actives have a fitted effect of over 30% in size. An outline of the steps: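 The parent HepG2 line is plated at 2,000 cells per well and rested 5 hr before compound pinning from DMSO stocks. Following a 16-hr treatment at 37 C, a fluorogenic live-cell substrate (CellTiter-Fluor) reports viability after 1 hr.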

Assay [16] has as its target Nuclear receptor subfamily 1 group I member 2 (Homo sapiens) (UniProt O75469). The experiment in a line: Human pregnane X receptor (PXR) small molecule agonists, qHTS assay (AID 1346982). Further: nearly all actives have a fitted effect of over 35% in size. Further: potency means the concentration at half of the fitted maximal effect. The procedure, abridged:
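After plating in 5% charcoal-stripped FBS and a 5 hr rest, PXR-Luc HepG2 cells received compounds in DMSO. Following 24 hr at 37 C, ONE-Glo was added and light output read.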

The target in assay [17] is Nuclear receptor subfamily 1 group I member 2 (Rattus norvegicus) (UniProt Q9R1A7). The experiment in a line: Rat pregnane X receptor (rPXR) activation by small molecules, qHTS assay (AID 1346983). Further: nearly all actives have a fitted effect of over 20% in size. The settings on record: rPXR luciferase reporter cells, One-Glo luminescence, 24 h; max activation: active compounds read high. An outline of the steps: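 Luminescent readout (One-Glo luciferase, 30 min room temperature) followed 24 hr compound treatment at 37 C of rPXR cells plated 2,000 per well and preincubated 5hr; qHTS format with compounds delivered in DMSO.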
Sequence of Nuclear receptor subfamily 1 group I member 2 (Rattus norvegicus) (Q9R1A7 whole entry, looked up): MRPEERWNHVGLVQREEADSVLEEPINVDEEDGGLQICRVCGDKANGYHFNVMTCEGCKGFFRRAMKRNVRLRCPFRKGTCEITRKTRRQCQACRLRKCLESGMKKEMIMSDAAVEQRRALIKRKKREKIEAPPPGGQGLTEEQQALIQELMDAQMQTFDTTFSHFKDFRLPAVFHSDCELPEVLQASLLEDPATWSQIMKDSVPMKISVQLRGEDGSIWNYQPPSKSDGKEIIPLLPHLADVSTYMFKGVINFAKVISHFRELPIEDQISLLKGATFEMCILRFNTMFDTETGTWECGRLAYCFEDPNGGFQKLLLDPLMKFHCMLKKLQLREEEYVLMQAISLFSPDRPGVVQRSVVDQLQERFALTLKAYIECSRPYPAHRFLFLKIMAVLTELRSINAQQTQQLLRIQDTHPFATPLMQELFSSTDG

Assay [18] deals with Nuclear receptor subfamily 1 group I member 2 (Homo sapiens) (UniProt O75469). As to the kind of experiment: CYP3A4 induction through human pregnane X receptor (PXR) by small molecules, qHTS assay (AID 1346984). Further: nearly all actives have a fitted effect of over 40% in size. The procedure, abridged: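 Human PXR activation is tracked via CYP3A4 promoter-luciferase in DPX-2 (HepG2) cells. Compounds treat cells for 24hr at 37C, and luminescence is read after One-Glo.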
Sequence of Nuclear receptor subfamily 1 group I member 2 (Homo sapiens) (O75469 whole entry, looked up): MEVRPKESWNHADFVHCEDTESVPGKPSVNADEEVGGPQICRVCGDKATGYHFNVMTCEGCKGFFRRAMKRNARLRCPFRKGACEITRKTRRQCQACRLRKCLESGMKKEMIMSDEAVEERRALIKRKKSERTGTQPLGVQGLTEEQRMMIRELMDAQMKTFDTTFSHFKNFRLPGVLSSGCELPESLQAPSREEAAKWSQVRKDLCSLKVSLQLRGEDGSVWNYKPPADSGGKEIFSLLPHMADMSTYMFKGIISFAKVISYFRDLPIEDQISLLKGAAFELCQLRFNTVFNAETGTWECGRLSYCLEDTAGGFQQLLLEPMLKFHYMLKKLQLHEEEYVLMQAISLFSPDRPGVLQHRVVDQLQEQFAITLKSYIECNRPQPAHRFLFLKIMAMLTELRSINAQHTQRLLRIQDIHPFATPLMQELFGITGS

For assay [19] the target is unchanged. As to the kind of experiment: Human pregnane X receptor (PXR) activation by small molecules, qHTS assay (AID 1346985). Further: nearly all actives have a fitted effect of over 40% in size. An outline of the steps:
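DPX-2 cells (HepG2 co-transfected with a PXR response element and a CYP3A4-promoter luciferase construct) were seeded at 2,000 per well, rested 5 hr at 37C, then exposed to DMSO-dissolved compounds for 24 hr. Activation was read as luciferase luminescence.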

The target in assay [20] is Cytochrome P450 2D6 (Homo sapiens) (UniProt P10635). As to the kind of experiment: Cytochrome P450 Family 2 Subfamily D Member 6 (CYP2D6) small molecule antagonists: luciferase reporter qHTS assay (AID 1671196). Further: nearly all actives have a fitted effect of over 50% in size. Further: potency means the concentration at half of the fitted maximal effect. An outline of the steps:
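Quantitative HTS of Tox21 chemicals against CYP2D6 using a luminescent proluciferin substrate. After NADPH addition, 1 h room-temperature reaction; luminescence recorded 20 min post detection reagent.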
On the technique in general: In a reporter assay the amount or activity of a reporter protein is the signal.
On the % scale 0 is the no-effect control and ±100 the full control effect.

Sequence of Cytochrome P450 2D6 (Homo sapiens) (P10635 whole entry, looked up): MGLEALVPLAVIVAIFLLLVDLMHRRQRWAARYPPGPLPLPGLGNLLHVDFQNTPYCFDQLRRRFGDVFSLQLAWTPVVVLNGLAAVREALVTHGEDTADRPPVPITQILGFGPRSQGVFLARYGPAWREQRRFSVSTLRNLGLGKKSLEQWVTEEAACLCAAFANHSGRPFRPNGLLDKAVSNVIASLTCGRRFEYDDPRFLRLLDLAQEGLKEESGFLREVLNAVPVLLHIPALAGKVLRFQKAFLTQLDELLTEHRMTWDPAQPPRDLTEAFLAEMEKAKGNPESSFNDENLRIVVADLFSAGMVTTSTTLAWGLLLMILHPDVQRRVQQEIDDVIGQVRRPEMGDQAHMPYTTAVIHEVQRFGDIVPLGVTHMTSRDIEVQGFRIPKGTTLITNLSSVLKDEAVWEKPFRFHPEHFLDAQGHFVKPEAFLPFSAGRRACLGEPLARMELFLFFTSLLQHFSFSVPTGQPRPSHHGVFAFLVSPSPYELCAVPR

Turning to `CN1C(=O)OC(C)(C)C1=O`, the Potency entry in [1], in assay [2], in assay [3], in assay [4], in [5] and in assay [6] was “inactive” throughout. Besides, the Potency result in [7], in assay [8], in assay [10], in [11], in assay [12] and in [13] was “inactive” each time. Besides, the Potency entry in assay [14], in assay [15], in assay [18], in assay [19] and in [20] was “inactive” in each case. In addition, the call in assay [9] was inactive. Also, the Potency in assay [16] was 37.9 µM (active). Further, in assay [17], the max activation was -2.55%.
`OCCOCC#CCOCCO`: the Potency result in assay [1], in [2], in assay [3], in assay [4], in assay [5] and in [6] was “inactive” throughout. Further, the Potency entry in assay [7], in assay [8], in [10], in assay [11], in assay [12] and in assay [13] was “inactive” throughout. Besides, the Potency entry in assay [14], in assay [15] and in assay [20] was “inactive” each time. Besides, the outcome in assay [9] was inactive.
As for `CC(CO)CO`, the Potency result in [1], in assay [2], in assay [3], in [4], in assay [5] and in assay [6] was “inactive” throughout. The Potency entry in assay [7], in [8], in [10], in [11], in assay [12] and in [13] was “inactive” each time. The Potency entry in assay [14], in [15], in [16] and in [20] was “inactive” in each case. For the same compound, the outcome in assay [9] was inactive.
As for `FC(F)(F)c1ccccc1Cl`, the Potency entry in assay [1], in assay [2], in [3], in [4], in assay [5] and in assay [6] was “inactive” in each case. The Potency result in assay [7], in [8], in [10], in assay [11], in [12] and in assay [13] was “inactive” in each case. The Potency result in assay [14], in assay [15] and in [16] was “inactive” each time. Also, the compound was classed as inactive in assay [9]. Also, in assay [20], the Potency is 46 µM (active).
With `C=C(C)C(=O)OCCOCCOC(=O)C(=C)C`, the Potency entry in assay [1], in [2], in [3], in [4], in assay [5] and in assay [6] was “inactive” each time. The Potency entry in assay [7], in assay [8], in assay [10], in assay [11], in [12] and in assay [13] was “inactive” in each case. In addition, the Potency result in assay [14], in [15], in assay [16] and in assay [20] was “inactive” in each case. The outcome in assay [9] was inactive.
For `CC1CC(OC(=O)C(O)c2ccccc2)CC(C)(C)N1C` (configuration not stated), the Potency entry in assay [1], in assay [2], in assay [3], in assay [4], in [5] and in [6] was “inactive” each time. For the same compound, the Potency entry in assay [7], in [8], in assay [10], in [11], in assay [12] and in assay [13] was “inactive” in each case. In addition, in assay [9], the compound was classed as inactive.
In the case of `C=C(C)C(=O)OCCCCCCCCCCCCC`, the Potency result in [1], in assay [2], in assay [3], in assay [4], in [5] and in assay [6] was “inactive” throughout. Also, the Potency result in assay [7], in assay [8], in [10], in assay [11], in [12] and in assay [13] was “inactive” each time. The Potency entry in assay [15] and in assay [20] was “inactive” each time. Besides, the call in [9] was inactive.
Regarding `CC(=O)OCC[N+](C)(C)C`, the Potency entry in [1], in [2], in [3], in assay [4], in [5] and in [6] was “inactive” in each case. Besides, the Potency result in assay [7], in assay [8], in assay [11], in [12], in [13] and in assay [14] was “inactive” throughout. The Potency result in [15], in assay [16] and in assay [20] was “inactive” in each case. The outcome in [9] was inactive. In addition, the Potency in assay [10] was 3.01 µM (active).
